NadD block = NadD (S. aureus) enzyme inhibition. purified NadD enzyme, colorimetric absorbance read-out. inhibition, % at 20 µM. 360,000 tested, 0.78% active. AID 602399; in the data active = inhibition above about 26%
Beta2AR agonist = agonists of human beta-2 adrenergic receptor inducing internalization; response, % (no concentration beside the values); 340,000 tested, 0.43% active; AID 504454; P07550; Am2.2-beta2AR cells, FAP receptor internalization, flow cytometry;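 active = response above a set limit, near 3 SD of response in nonfluorescent compounds, cut at about 42% in these data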
Granule exo inh = blocks lytic granule exocytosis; TALL-104 LAMP-1 surface exposure, flow cytometry; cells stimulated with thapsigargin and PMA; inhibition, % at 10 µM; 360,000 tested, 0.66% active; AID 651702;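 active = inhibition above about 55%, limit read from the data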
GRK2 inh = inhibitors of human GRK2 displacing RNA aptamer; bead flow cytometry, FAM-aptamer displacement from GRK2; inhibition of aptamer binding, % at 10 µM; 330,000 tested, 0.59% active;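 active = inhibition of aptamer binding above 40%, roughly 3 SD of noise, on plates passing a quality check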;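 also: median bead fluorescence of bound FAM aptamer so fluorescent compounds give negative values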
PP1 inh = blocks human PP1-alpha phosphatase, a PP5 counter-screen; P62136; purified PP1alpha, OMFP fluorescence; inhibition, % at 6.7 µM; 320,000 tested, 0.9% active;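 active = inhibition above the mean inhibition of all tested compounds plus 3 SD, computed separately for each screening campaign, cut at about 15% in these data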
Target sequence (P62136 whole entry, looked up): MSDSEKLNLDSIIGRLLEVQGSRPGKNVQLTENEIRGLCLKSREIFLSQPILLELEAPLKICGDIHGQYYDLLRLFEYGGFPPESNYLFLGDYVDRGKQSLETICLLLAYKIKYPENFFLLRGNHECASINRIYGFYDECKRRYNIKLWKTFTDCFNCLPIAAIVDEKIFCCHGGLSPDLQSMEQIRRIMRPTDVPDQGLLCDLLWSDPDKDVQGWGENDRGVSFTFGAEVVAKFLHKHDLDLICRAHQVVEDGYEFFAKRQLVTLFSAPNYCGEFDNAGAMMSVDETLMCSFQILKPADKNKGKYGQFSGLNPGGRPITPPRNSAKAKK
PP1 confirm = confirmation of human PP1 phosphatase inhibitors; 1,900 tested, 52% active; purified PP1alpha, OMFP substrate fluorescence; shares compounds with PP1 inh; inhibition, % at 6.7 µM;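 active = mean PP1 inhibition above a set limit taken from the earlier primary screen, cut at about 15% in these data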
PP5 counter = PP5 phosphatase inhibition, counter-screen for PP1 inhibitors. shares compounds with PP1 inh. purified PP5c, OMFP fluorescence. inhibition, % at 6.7 µM. 1,900 tested, 4% active. AID 2360;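 active = mean PP5 inhibition over triplicate wells above about 9.5% taken from the earlier PP1 screen, limit read from the data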
GRK2 CP1 = confirmation of human GRK2 inhibitors displacing RNA aptamer. bead-bound GRK2, FAM-aptamer displacement, flow cytometry. AID 504451. shares compounds with GRK2 inh. aptamer displacement, % at 10 µM. 2,000 tested, 4% active;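 active = aptamer displacement above 40%, near three times the noise of non-fluorescent compounds, on plates passing quality checks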;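 also: negative values mostly reflect intrinsic compound fluorescence rather than true enhancement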
FAM quench CP1 = quenches fluorescent RNA aptamer, GRK2 hit artifact; shares compounds with GRK2 inh; Carboxyfluorescein RNA aptamer on beads, flow cytometry quenching; stronger effect = lower value; fluorescence response (% of DMSO), % at 10 µM; 2,000 tested, under 10 active; AID 504580;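 active = compounds that quench the bead-bound fluorescent RNA probe, cutting fluorescence to under half of the solvent control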;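 also: counterscreen run without GRK2 so only probe quenching by compound is measured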
NadD conf = NadD (S. aureus) inhibition, single concentration confirmation; inhibition, % at 20 µM; purified S. aureus NadD, colorimetric enzyme assay; 2,000 tested, 13% active; shares compounds with NadD block; in the data active = inhibition mostly above about 42%, no sharp cut-off; inactive = mostly below about 42%
Active calls of the source: *; nt = not tested or not shown. The list is not random: actives were taken first. Their share in the collection is about 2.9%.

SMILES	NadD block	Beta2AR agonist	Granule exo inh	GRK2 inh	PP1 inh	PP1 confirm	PP5 counter	NadD conf	others
NC(=O)[C@H]1CC2(CC(c3cccc(NC(=O)CC(c4ccccc4)c4ccccc4)c3)=NO2)CN1C(=O)c1ccccc1C(=O)c1ccccc1 (some centres not stated)	44.1*	1.2	9.7	0.0	19.2*	11.7	0.2	30.1
Cc1cc(N2CCOCC2)ccc1/C=C1\NC(=O)N(CC(=O)Nc2ccccc2C)C1=O	2.9	-4.4	-1.0	0.0	-0.7	nt	nt	nt	GRK2 CP1=1.6;FAM quench CP1=99.8
O=C(Nc1ccc(N2CCCC2)cc1)c1cc(Br)ccc1Cl	41.3*	16.8	-5.0	0.0	33.1*	0.1	-1.5	54.9*
CCN1/C(=C/C=C/C=C/C=C/c2sc3ccccc3[n+]2CC)Sc2ccccc21	39.7*	-5.7	-49.8	22.0	19.9*	39.1*	-0.4	79.0*
COc1ccc(C2CC(c3ccccc3)=NN2C(=O)COC(=O)c2cccc(N)c2)cc1 (configuration not stated)	10.7	-2.6	11.5	6.0	nt	nt	nt	nt
N#CCSc1nc2ccc(N3CCCCC3)cc2c(=O)n1Cc1ccccc1	41.1*	0.8	2.2	0.0	23.1*	20.9*	-0.7	5.5
Nc1ccc2nc(-c3cccc(-c4nc5ccc(N)cc5[nH]4)c3)[nH]c2c1	39.1*	14.8	4.0	99.0*	42.1*	-2.5	4.3	23.8	GRK2 CP1=-53.1;FAM quench CP1=89.6
COc1cc(OC)cc(C(=O)NN(CCC#N)C2=NS(=O)(=O)c3ccccc32)c1	-1.0	-9.6	-8.3	2.0	-1.7	nt	nt	nt
O=C(COC(=O)/C=C/c1ccc(Br)o1)Nc1ccc2[nH]c(=O)[nH]c2c1	29.1*	-0.8	-6.1	30.0	20.6*	25.3*	3.4	1.8
CCn1ccnc1CN(C)C(=O)C1CCC(=O)N(Cc2cccc(F)c2)C1 (configuration not stated)	0.7	5.2	-0.8	0.0	-5.1	nt	nt	nt
CCn1cc(CNC(=O)C2C3CCC(C3)C2C(=O)O)cn1 (configuration not stated)	3.0	-3.6	-1.5	40.0	-3.2	nt	nt	nt	GRK2 CP1=2.9;FAM quench CP1=102.1
CCN(CC)C(=O)CSc1ncnc2c(-c3cccs3)nsc12	34.4*	-3.8	0.1	6.0	25.4*	5.7	-2.9	56.2*
Cc1cc2oc(C(=O)Nc3ccc(S(=O)(=O)Nc4nccs4)cc3)cc(=O)c2cc1Cl	64.5*	-3.6	-1.0	0.0	38.9*	31.1*	-3.0	23.3
Cc1ccc(N2C(=O)CC(Sc3nccc(C)n3)C2=O)cc1 (configuration not stated)	-1.1	-3.6	15.0	5.0	-1.9	nt	nt	nt
COc1cccc(/C=N/NC(=O)CCc2n[nH]c(=O)[nH]c2=O)c1O	-5.4	17.2	9.8	1.0	-2.0	nt	nt	nt
COc1ccc(N(CC(=O)Nc2ccccc2C(=O)O)S(=O)(=O)c2ccc(C)c([N+](=O)[O-])c2)cc1	8.5	0.9	-1.2	3.0	0.3	nt	nt	nt
COC(=O)C(Cc1ccc(O)cc1)NC(=O)C(C)NC(=O)c1ccc(C(C)(C)C)cc1 (configuration not stated)	-4.9	4.3	4.9	0.0	0.6	nt	nt	nt
COc1ccc(C(=O)NC(=S)Nc2ccc(N3CCCC3)cc2)cc1	4.8	-1.6	1.1	0.0	-1.4	nt	nt	nt
COc1ccc(-c2cc(C(=O)NNC(=S)NC(=O)c3c(-c4ccccc4)noc3C)[nH]n2)cc1	42.5*	-1.8	-4.2	0.0	17.7*	16.9*	-0.5	52.5*
CCOc1ccc(NC(=O)c2cccc(-n3cccc3)c2)cc1S(=O)(=O)N1CCOCC1	32.2*	-9.9	-1.8	43.0*	21.5*	22.7*	1.2	30.4
O=C(Nc1ccc(N2CCCC2)cc1)c1ccccc1[N+](=O)[O-]	26.7*	-5.9	0.8	0.0	19.0*	-4.4	-2.5	15.7
O=c1c2c(-c3ccco3)csc2nc(SCc2cn3cccnc3n2)n1-c1ccccc1	35.7*	-3.7	-1.1	0.0	28.9*	20.9*	0.4	7.9
Cc1ccc(CSC2=Nc3ccccc3C3=NC(CCC(=O)NCc4ccco4)C(=O)N23)cc1 (configuration not stated)	19.8	6.1	9.7	0.0	0.1	nt	nt	nt
O=C(O)C1C2CCC(C2)C1C(=O)NCc1ccccn1 (configuration not stated)	-2.3	-2.5	-1.2	0.0	2.8	nt	nt	nt
COc1ccccc1NS(=O)(=O)c1cccc(-n2c(O)c(C=Nc3ccccc3C(=O)O)c3ccccc3c2=O)c1	31.1*	27.7	1.8	25.0	22.6*	12.2	1.0	54.0*
SMILES	NadD block	Beta2AR agonist	Granule exo inh	GRK2 inh	PP1 inh	PP1 confirm	PP5 counter	NadD conf	others
O=C(Nc1ccc2oc(-c3cccnc3)nc2c1)c1ccc2c(c1)OCCO2	33.1*	-4.0	3.3	60.0*	30.1*	14.4	-5.1	2.8	GRK2 CP1=7.2;FAM quench CP1=96.4
CCOC(=O)C1CCCN(C(=O)CNC(=O)c2ccc(Br)o2)C1 (configuration not stated)	-3.6	3.9	-0.2	7.0	nt	nt	nt	nt
CC(C)N1C(=O)c2ccccc2C1C(=O)NCCc1ccccc1 (configuration not stated)	-9.5	6.6	-6.6	11.0	-0.9	nt	nt	nt	GRK2 CP1=1.1;FAM quench CP1=94.8
Cc1cc(C)c2nc(NNC(=O)c3ccc(S(=O)(=O)N4CCc5ccccc5C4)cc3)sc2c1	60.4*	16.3	-1.7	0.0	21.9*	26.8*	1.0	61.2*
Cc1ccc(CNC(=O)c2ccc(N3CCC4(CC3)CC(c3cccc(Br)c3)=NO4)c(NC(=O)c3c(Cl)cccc3Cl)c2)cc1	33.4*	-0.2	-5.7	0.0	21.3*	13.6	-1.7	-0.8
C[C@]12C=CC(=O)C=C1CC[C@@H]1C2=CC[C@]2(C)[C@@H](C(=O)CN3CCN(c4cc(N5CCCC5)nc(N5CCCC5)n4)CC3)CC[C@@H]12	32.9*	10.8	2.8	0.0	26.0*	50.0*	25.1*	-0.1
Cc1ccc(C)c(N2C(=O)c3ccc(C(=O)Nc4ccccn4)cc3C2=O)c1	-0.5	nt	-1.6	nt	nt	nt	nt	nt
Cc1cnc(NC(=O)c2cc3c(C)nn(-c4ccccc4)c3s2)s1	1.6	13.5	0.6	5.0	1.3	nt	nt	nt
CC(C)C[C@@H](CN1CCCC1CN1C(=S)NC[C@@H]1Cc1ccccc1)N1C[C@H](Cc2ccc(O)cc2)N(CC2CCCCC2)C1=S (some centres not stated)	28.6	nt	19.7	nt	nt	nt	nt	nt
COc1cc(C#Cc2c(-c3cncn3C)n(C)c3ccc(-c4cc(OC)c(OC)c(OC)c4)cc23)cc(OC)c1	24.6	16.3	32.3	3.0	nt	nt	nt	nt
CCOC(=O)Cn1c(=NC(=O)c2sc3ccccc3c2Cl)sc2cc(S(N)(=O)=O)ccc21	51.1*	-5.3	-2.3	0.0	30.4*	31.5*	-3.0	-1.5
O=C(Nc1nc(-c2ccccn2)cs1)c1ncc(Cl)c(Cl)c1Cl	35.9*	0.2	-1.0	3.0	36.7*	40.8*	0.7	5.3
